Experimental data published in PubChem BioAssay (Tox21).
Results filed as inconclusive are left out. A call without a number means that no potency is given here. Active and inactive are the calls of the source. Unless noted, the call rests on the fitted dose curve.

Molecular target: Retinoic acid receptor RXR-alpha (Homo sapiens) (UniProt P19793)
Test: qHTS assay to identify small molecule agonists of the RXR signaling pathway (AID 1159527); further: nearly all actives have a fitted effect of over 35% in size
Settings: HEK293T RXRa-UAS-bla, beta-lactamase ratio, 16 h; series mostly up to 76.8 µM
Method in brief: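 Agonist mode; 9-cis retinoic acid positive control. HEK 293T UAS-bla reporter cells, 2% charcoal-stripped FBS, 16 hr compound exposure at 37 C/5% CO2. LiveBLAzer B/G FRET substrate 2 hr RT; ex 405, em 460/530 nm.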
Potency means the concentration at half of the fitted maximal effect.

Retinoic acid receptor RXR-alpha (Homo sapiens), sequence (P19793 whole entry, looked up): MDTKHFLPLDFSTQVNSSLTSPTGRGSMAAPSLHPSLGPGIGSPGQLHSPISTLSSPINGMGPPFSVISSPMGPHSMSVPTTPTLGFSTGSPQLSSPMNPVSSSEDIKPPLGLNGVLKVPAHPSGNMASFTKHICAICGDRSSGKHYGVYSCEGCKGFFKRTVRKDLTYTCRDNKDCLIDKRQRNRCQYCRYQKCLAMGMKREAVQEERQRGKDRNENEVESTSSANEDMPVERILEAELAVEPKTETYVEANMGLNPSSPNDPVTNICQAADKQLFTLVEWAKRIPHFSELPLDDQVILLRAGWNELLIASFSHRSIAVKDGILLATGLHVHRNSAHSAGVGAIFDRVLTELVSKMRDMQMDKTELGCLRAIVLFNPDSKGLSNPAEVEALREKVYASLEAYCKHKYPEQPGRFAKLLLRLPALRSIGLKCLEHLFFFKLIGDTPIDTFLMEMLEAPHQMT

SMILES	Potency
CCC1(c2ccccc2)C(=O)NC(=O)NC1=O	inactive
CC(C)NCC(O)c1ccc(N)c(C#N)c1 (configuration not stated)	inactive
CCc1cc2c(s1)-n1c(C)nnc1CN=C2c1ccccc1Cl	inactive
O=C1OC(=O)C2C1C1(Cl)C(Cl)=C(Cl)C2(Cl)C1(Cl)Cl (configuration not stated)	inactive
Cc1nnc2n1-c1sc(CCC(=O)N3CCOCC3)cc1C(c1ccccc1Cl)=NC2	inactive
COP(=S)(OC)Oc1c(Cl)cc(C)cc1Cl	inactive
CC(C)CC(N(C)C)C1(c2ccc(Cl)cc2)CCC1 (configuration not stated)	inactive
CCC(=O)C(CCN(C)C)(c1ccccc1)c1ccccc1	inactive
O=P(O)(Oc1ccccc1)Oc1ccccc1	inactive
CN/C(=N\[N+](=O)[O-])NCC1CCOC1 (configuration not stated)	inactive
CCN(Cc1ccc(Cl)nc1)/C(=C/[N+](=O)[O-])NC	inactive
OC(c1ccc(F)cc1)(c1cncnc1)c1ccccc1Cl (configuration not stated)	inactive
C[C@H]1CCC[C@H](O)CCCCCc2cc(O)cc(O)c2C(=O)O1	inactive
CC(=O)[C@H]1CC[C@H]2[C@@H]3CC[C@H]4C[C@H](O)CC[C@]4(C)[C@H]3C(=O)C[C@]12C	inactive
CCOP(=S)(Oc1cnc(C(C)(C)C)nc1)OC(C)C (configuration not stated)	inactive
C(CCOCC1CO1)COCC1CO1 (configuration not stated)	inactive
CCCCOC(=O)c1ccccc1N	inactive
CCC(Cl)[N+](=O)[O-] (configuration not stated)	inactive
C[C@]12CC[C@H]3[C@@H](CC=C4C[C@@H](O)CC[C@@]43C)[C@@H]1CC[C@@H]2O	inactive
Clc1ccccc1N1CCNCC1	inactive
C1CCC(C2CCCCC2)CC1	38.9 µM (active)
O=C(O)C(Br)CBr (configuration not stated)	9.94 µM (active)

Tested on: not listed separately
Test: qHTS assay to identify small molecule agonists of the RXR signaling pathway - cell viability counter screen (AID 1159529; active means well fitted cell-killing curve with a large enough effect in the repeat runs; further: nearly all actives have a fitted effect of over 50% in size)
Settings: RXR-alpha-bla HEK293T viability, CellTiter-Glo, 16 h; series mostly up to 76.8 µM
Method in brief: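 Luminescence from CellTiter-Glo (30 min, RT) measured viability in the same wells as the beta-lactamase reporter readout. Cells: GeneBLAzer RXR-alpha HEK 293T, 2% charcoal-stripped FBS. Compound exposure 16 hr, 37 C.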

SMILES	Potency
CC1CN1P(=O)(N1CC1C)N1CC1C (configuration not stated)	inactive
CC(C)(C)NCC(O)c1cc(Cl)c(N)c(Cl)c1 (configuration not stated)	inactive
CCC1(c2ccccc2)C(=O)N=C(O)NC1=O (configuration not stated)	inactive
COc1cc(C[C@@H](C)N)c(OC)cc1C	inactive
CCCCOP(=O)(O)OCCCC	inactive
O=NN1CCCCC1	inactive
[Cl][Sn]([Cl])([Cl])[Cl]	inactive
COc1cccc2c1cc([N+](=O)[O-])c1c(C(=O)O)cc3c(c12)OCO3	17.4 µM (active)
CCCCCCI	inactive
CCOC(=O)NC(=S)Nc1ccccc1NC(=S)NC(=O)OCC	inactive
[O]=[Cd]	inactive
N#Cc1c(Cl)cccc1Cl	inactive
CN1CCC(O)(c2ccc(F)cc2)C(C(=O)c2ccc(F)cc2)C1 (configuration not stated)	inactive
O=S(=O)(O)C(F)(F)C(F)(F)C(F)(F)C(F)(F)C(F)(F)C(F)(F)F	inactive
NC(=O)O	inactive
